Data published in PubChem BioAssay AID2265 (National Center for Advancing Translational Sciences (NCATS), 2010).
Some of the results follow. Inconclusive results are not listed. Calls of active or inactive are those of the source. Calls come from the whole dose curve; as a rule, active = well fitted inhibition curve with a large enough effect; inconclusive = small, poorly fitted or top-dose-only effect; inactive = flat fitted curve, though single readings scatter.

Target: Luciferin 4-monooxygenase (Photuris pensylvanica) (UniProt Q27757)
Assay: Secondary assay for Inhibitors of Human Pyruvate Kinase M2 isoform: FLuc Counterscreen
Settings: Kinase-Glo firefly luciferase, luminescence, 8 min; series mostly up to 57.5 µM; activity, negative = inhibition: at the top concentration
Description: NIH Chemical Genomics Center [NCGC] Matthew G. Vander Heiden, M.D., Ph.D. [Harvard Medical School, 77 Avenue Louis Pasteur, Boston, MA 02115] MLPCN Grant: 1 R03 MH085679-01 NCGC Assay Overview: Luciferase (Kinase-Glo, Promega Corporation) was assayed for its ability to generate light using ATP and luciferin as substrates. The ATP concentration in the assay (10 uM) was within the linear range of enzyme activity for the assay conditions used. This assay was used as an counter screen for human pyruvate kinase M2 isoform.
NCGC Assay Protocol Summary: Four uL of substrate mix (final concentration, 50 mM imidazole pH 7.2, 50 mM KCl, 7 mM MgCl2, 10 uM ATP, 0.01% Tween 20, 0.05% BSA) was dispensed into white 1536 well plates. Twenty-three nL of compound was delivered by a pin tool and 2 uL of luciferase detection mix (Kinase-Glo, Promega)) was added. Following 8-minute incubation at ambient temperature, luminescence was measured by a ViewLux (Perkin Elmer) at 5 seconds exposure/plate.

Row | SMILES | activity, negative = inhibition
1 | Cc1ccc(-c2nc3ccccn3c2Nc2ccc(F)cc2)o1 | 3.49% (inactive)
2 | Cc1ccc(Nc2c(-c3ccc(C)s3)nc3ccccn23)cc1 | -2.62% (inactive)
